# Experimental data reported in the supplement of paper PMC10646978.
# ± gives the standard deviation.
# System: RAW-Dual (murine macrophage reporter line)
# Assay: IRF reporter (Lucia luciferase) activity fold change vs agonist alone; higher = enhanced IRF activity
# Conditions: modulator concentration 10 µM; agonist: MPLA […]
# Summary of the method: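 RAW-Dual murine macrophage reporter cells were plated at 50 000 per well in 384-well plates, pin-transferred compound to 10 μM final, and pre-incubated for 1 hour at 37 °C before a PRR agonist was added and the cells incubated overnight. NF-κB activity was read from supernatant SEAP with QUANTI-Blue at 620 nm absorbance, and IRF activity from Lucia luciferase with QUANTI-Luc by luminescence. Each signal was expressed as fold change by dividing by the mean agonist-only control on the same plate. Two replicate plates were averaged, with errors obtained by propagation.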
row,Structure (SMILES),IRF reporter
1,Cc1ccccc1CNC(=O)CN(c1cccc(C(F)(F)F)c1)S(C)(=O)=O,1.03 ± 0.24
2,COc1ccc(CCC(=O)NCc2nc(N(C)C)nc(N3CCCCC3)n2)cc1,0.661 ± 0.12
3,CCOC(=O)CN1CCOCCOCCN(CC(=O)OCC)CCOCCOCC1,1.02 ± 0.1
4,CN(C)C(CNC(=O)NCc1ccc(F)cc1)c1ccc2c(c1)CCO2 (stereo not given),0.804 ± 0.12
5,CC(=O)c1ccc(Nc2ncnc(Nc3ccc(C(C)=O)cc3)c2[N+](=O)[O-])cc1,0.994 ± 0.076
6,CCCCCCc1ccc(O)cc1O,1.2 ± 0.13
7,COc1ccc(C(=O)CSc2nnc(NC(=O)C3CC(=O)N(c4cccc(OC)c4)C3)s2)cc1 (stereo not given),0.708 ± 0.23
8,COC(=O)C1=CN(CC2CCCO2)C=C(C(=O)OC)C1c1cccc(Cl)c1 (stereo not given),1.1 ± 0.093
9,O=C(C=Cc1ccc(Br)cc1)c1c(-c2ccccc2)c2cc(Cl)ccc2[nH]c1=O,1.5 ± 0.16
10,CCOCCn1c(N2CCCN(C)CC2)nc2ccccc21 [Prestw-1274],1.44 ± 0.15
11,Cc1cccc(-c2cc3nc(C)c(Cl)c(O)n3n2)c1,1.04 ± 0.24
12,COc1cc2c(cc1OC)C1Cc3ccc(OC)c(OC)c3CN1CC2 (stereo not given),1.15 ± 0.17
13,CN1CCN(c2ccc(C(=O)Nc3n[nH]c4ccc(Cc5cc(F)cc(F)c5)cc34)c(NC3CCOCC3)c2)CC1,0.465 ± 0.13
14,CCCCCc1ccc(-c2ccc(-c3noc(-c4ccc(CCCC)cc4)n3)cc2)cc1,1.45 ± 0.31
15,O=C(CCn1c(=O)oc2ccccc21)Nc1ccccc1,1.06 ± 0.13
16,COc1cc2c(cc1OC)C(=O)C(CC1CCN(Cc3ccccc3)CC1)C2.Cl (stereo not given),1.29 ± 0.22
17,CC(C)NC(=O)CCn1c(=O)c2cc(Cl)ccc2n2c(SCc3ccc(F)cc3)nnc12,1.41 ± 0.39
18,CC(Oc1cccc(Cl)c1)C(=O)Nc1nncs1 (stereo not given),1.05 ± 0.2
19,COc1ccc(CNc2nc(N3CCC[C@H]3CO)ncc2C(=O)NCc2ncccn2)cc1Cl,1.23 ± 0.36
20,COC(=O)c1ccc(CSc2ccc3nnc(-c4cccc(F)c4)n3n2)o1,0.968 ± 0.093

row,Structure (SMILES),IRF reporter
1,CC(=NN1CCN(Cc2cccc3ccccc23)CC1)c1ccc(Br)cc1,1.11 ± 0.29
2,CCN1CCN(CC(O)COc2ccc(C(C)(C)C)cc2C(C)(C)C)CC1.Cl.Cl (stereo not given),2.24 ± 0.24
3,COC(C(=O)NNC(=O)c1ccccc1Cl)c1ccccc1 (stereo not given),0.863 ± 0.081
4,CCN(CC)c1ccc(C=Nc2c(C)cc(C)cc2C)cc1,0.94 ± 0.065
5,CN1CCN(C2CC(=O)N(c3ccc(N4CCOCC4)cc3)C2=O)CC1 (stereo not given),1.13 ± 0.29
6,O=c1[nH]c(NN=Cc2c3ccccc3cc3ccccc23)nc2ccccc12,1.23 ± 0.19
7,CCOc1ccccc1OCCCCOc1cccc(Cl)c1,1.23 ± 0.2
8,CCCOc1cccc(C=C2N=C(c3ccc(Cl)c([N+](=O)[O-])c3)OC2=O)c1,1.04 ± 0.15
9,Cc1[nH]c2ccccc2c1CCNCc1ccc(/C=C/C(=O)NO)cc1,0.509 ± 0.06
10,COc1ccc(CN(CCN(C)C)c2ccccn2)cc1.O=C(O)C=CC(=O)O,0.897 ± 0.07
11,CC1(C)OC[C@@H](COC(=O)CCc2ccc(OC[C@@H](O)CNCCNC(=O)N3CCOCC3)cc2)O1.Cl,0.832 ± 0.2
12,Cl.Nc1c2c(nc3ccccc13)CCCC2,0.837 ± 0.12
13,Br.Cc1ccc(Sc2ccccc2N2CCNCC2)c(C)c1,1.03 ± 0.12
14,O=c1oc2cc(O)ccc2c2ccccc12,1.28 ± 0.17
15,COC(=O)C1=C(C)N(C)C(C)=C(C(=O)OC)C1c1ccc(-c2ccccc2)cc1,0.905 ± 0.19
16,Oc1ccc(C=Cc2cc(O)cc(O)c2)cc1,0.403 ± 0.084
17,CCCCc1c(C)nc(NN=C(C)c2cccc([N+](=O)[O-])c2)nc1O,1.18 ± 0.19
18,O=[N+]([O-])c1ccc(Nc2ccccc2O)c2nonc12,1.28 ± 0.17
19,CC(=O)Nc1cc2nc3ccccc3nc2cc1NC(C)=O,0.988 ± 0.3
20,O=C(O)CCC(=O)Nc1ccc(Br)cc1C(=O)c1ccc(Cl)cc1,1.08 ± 0.18
